# From PubChem BioAssay (NCI)
# About 83,000 compounds went through this panel and 20% of them were active in at least one assay; those are over-represented in the sample as a whole.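 Method: cells in 96-well plates; compound added at one concentration; 48 h incubation; percent growth measured; values under 10 scored active.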 A number with no mark means an inactive call. Activity calls are given as the source filed them.
# System: NCI-H322M lung
# Assay: NCI-60 one-dose screen, 48 h (100 = growth as untreated, 0 = no growth, -100 = all killed)
# Details: 10 µM unless noted
row,SMILES,growth
1,CCNC(=O)Oc1ccc(/C(=C(/C)Cc2ccc(OC)cc2)c2ccc(OCCN3CCCCC3)cc2)cc1,89.2%
2,COC(=O)C(Cc1ccccc1)NC(=O)c1ccc(NC(=O)c2[nH]c(C)c(Cl)c2Cl)c(OC(C)C)c1 (stereo not given),102%
3,Cc1ccc(S(=O)(=O)Oc2ccc3sc4cccc(NCCN(C)C)c4c(=O)c3c2)cc1,-88.1% (active)
4,O=C(Nc1ncccc1OCc1ccccc1)NC1CCCCCC1,88.2%
5,CCNc1nc(O)c(/C=C2\C=Nc3ncccc32)s1,5.83% (active)
6,Ic1ccccc1I,126%
7,CC1=C2[C@@H](CC1)[C@]1(C)O[C@@](C3CCCCC3)(C[C@H]1OC(=O)CO)[C@H]2OC(=O)/C=C/c1ccccc1,94.6%
8,Cc1ccc(-c2csc(NC(=O)c3ccccc3CN3C(=O)c4ccccc4C3=O)n2)cc1,95.1%
9,Oc1c(CN2CCCC2)cc(CSCc2ccccc2)c2cccnc12,-0.478% (active)
10,Cc1ccc(-c2nc(SCc3nc4cc(Cl)c(Cl)cc4[nH]3)[nH]c(=O)c2C#N)cc1,101%
11,CC/C=C\CCC/C=C1/C(=O)C=C[C@@H]1C/C=C\CCCC(=O)OC,101%
12,C=C1C(=O)O[C@H]2[C@H]1CC/C(Cn1cc(CCC)nn1)=C\CC[C@@]1(C)O[C@@H]21,90.2%
13,CN(C)CCCC1(c2ccc(F)cc2)OCc2cc(-c3ccc4cc[nH]c4c3)ccc21 (stereo not given),65%
14,COc1ccc(CCN(CC(=O)N(CC(N)=O)C2CCC[C@@H]2OCc2ccccc2)C(=O)CN(C(=O)CN(CCc2ccc(Cl)cc2)C(=O)CN(C(=O)CN(C)Cc2ccccc2F)[C@H](C)C2CCCCC2)[C@H](C)C2CCCCC2)cc1OC (stereo not given in full),40.6%
15,COc1ccc(C(=O)Cn2c(C(=O)c3ccc(Cl)cc3)nc3ccccc32)cc1,89.7%
16,O=C1/C(=C/c2ccccc2F)CN(C(=O)C(Cl)Cl)C/C1=C\c1ccccc1F,-18.5% (active)
17,CCOC(=O)C1=C(C)C(Cl)=N/C1=C\c1[nH]c(Cl)c(C)c1C(=O)OCC,100%
18,COc1ccc(/C=C/C(c2cc(OC)c(OC)c(OC)c2)n2cncn2)cc1 (stereo not given),61.2%

row,SMILES,growth
1,CCN1C(=O)N(CC)C2C1NC(=S)N2/N=C/c1ccc(C(F)(F)F)cc1 (stereo not given),82.5%
2,C[C@H](CCCC(=O)NCC#CCN1CCN(C)CC1)[C@H]1CC[C@H]2[C@@H]3CC[C@@H]4CC(=O)CC[C@]4(C)[C@H]3CC[C@]12C,97.7%
3,Fc1cccc(-c2ccc3c(c2)C2(CCNCC2)CN3)c1,101%
4,CCN1C(=O)N(CC)C2Nn3c(s/c(=C\c4ccccc4Br)c3=O)=NC21 (stereo not given),46.7%
5,O=C(NCc1cccc(CNC(=O)Nc2nc3ccccc3[nH]2)c1)Nc1nc2ccccc2[nH]1,-7.92% (active)
6,O=C1Nc2ccccc2/C1=C\c1c[nH]c2ccc(Br)cc12,64.2%
7,COc1cc(C2C(C(=O)OCc3ccccc3)=C(C)NC(C)=C2C(=O)OCc2ccccc2)cc(OC)c1OC,58%
8,CCn1cc(CNc2ccc(C(=O)Nc3cc4cc(OC)c(OC)cc4c(C)n3)cc2)cn1,103%
9,COc1cc(/C=C/C(=O)/C=C(O)/C=C/c2ccc(OC(=O)C34CC5CC(CC(C5)C3)C4)c(OC)c2)ccc1OC(=O)C12CC3CC(CC(C3)C1)C2,102%
10,COc1ccc(C2=CN3CC=CC3CC2=O)cc1 (stereo not given),108%
11,C=C(C)[C@@H]1CCC[C@]2(C(=O)O)CC[C@]3(C)[C@@H](CC[C@@H]4[C@@]5(C)C/C(=C/c6ccncc6)C(=O)C(C)(C)[C@@H]5CC[C@]43C)[C@@H]12,26.3%
12,FC(F)(F)c1ccc(Cn2cc(CSc3nc4ccccc4s3)nn2)cc1,94.4%
13,CCCn1nc(C(=O)N(C)Cc2ccccc2)c2c1CCC(N1CCc3ccccc31)C2 (stereo not given),101%
14,CCN1C(=O)N(CC)C2C1NN=c1s/c(=C\c3cnc(C)n3C)c(=O)n12 (stereo not given),29.6%
15,CCOC(=O)c1c(C)nc2ccccc2c1/C=C/c1ccccc1,95.5%
16,CN1CCN(C(=S)SCCCCOc2cc(=O)oc3ccccc23)CC1,102%
17,Nc1nc(N)c2c(n1)NC(c1cccc(Nc3ccnc4cc(C(F)(F)F)ccc34)c1)CC(c1ccc(Br)cc1)=N2 (stereo not given),96.1%
